Assay outcomes as filed in PubChem BioAssay.
SKKanGAS inh = SKKanGAS growth inhibition. S. pyogenes SKKanGAS, kanamycin growth, BacTiter-Glo, 6 h. inhibition, % at 7.5 µM. 300,000 compounds, 1.3% hits. AID 1662;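 active = mean replicate score, as percent of positive control median, at least 50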;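 note: strain carries kanamycin resistance gene driven by streptokinase promoter and grows in 40 µg/ml kanamycin; loss of luminescence reflects streptokinase promoter inhibition or plain growth inhibition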
tim23-1 inh = inhibits growth of tim23-1 mutant yeast | 330,000 compounds, 1.3% hits | AID 463212 | inhibition, % at 20 µM | S. cerevisiae tim23-1 growth, BacTiter-Glo luminescence, 24 h;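 active = growth inhibition of the mutant yeast at or above 50%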;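 note: temperature-sensitive mutant grown at 25 °C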
NLRP3 yeast inh = blocks the NALP3 inflammasome reconstituted in yeast; Yeast reconstituted NLRP3/ASC/caspase-1, beta-gal luminescence, 24 h; inhibition, % at 10 µM; 330,000 compounds, 0.39% hits; AID 2825;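 active = inhibition of 50% or more; inactive = inhibition below 50%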
TIM10 inh = growth inhibitors of TIM10 yeast strain. inhibition, % at 10 µM. 330,000 compounds, 1.4% hits. S. cerevisiae TIM10 strain growth, BacTiter-Glo luminescence, 24 h. AID 463195;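 active = inhibition of 40% or more at the single tested concentration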;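 note: wild-type TIM10 isogenic control strain grown at permissive 25 °C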
PfHsp90 set2 = reduces growth (ATP signal) of yeast expressing P. falciparum Hsp90 | S. cerevisiae expressing PfHsp90, BacTiter-Glo ATP, 48 h; yeast lacking PDR1 and PDR3 efflux regulators | inhibition, % at 9.4 µM | 310,000 compounds, 0.32% hits | AID 504621;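 active = every replicate shows inhibition above about 80%, whatever the replicate mean, limit read from the data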
tim10-1 inh = inhibits growth of tim10-1 mutant yeast. S. cerevisiae tim10-1 ts strain growth, BacTiter-Glo, 24 h. inhibition, % at 20 µM. 330,000 compounds, 2.2% hits;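 active = inhibition of at least 40%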;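 note: mutant grown at 25 °C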
tim23-1 confirm = confirmation of tim23-1 mutant yeast growth inhibitors | inhibition, % at 20 µM | S. cerevisiae tim23-1 growth, BacTiter-Glo luminescence, 24 h | 4,400 compounds, 83% hits | shares compounds with tim23-1 inh;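 active = inhibition above about 39% in either of two replicate wells at 20 µM, limit read from the data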;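 note: temperature-sensitive tim23-1 mutant grown at 25 °C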
Large screens that a line does not name were inactive (follow-up assays come after a bar, where shown). Shown are actives, neighbours in structure and some others; about 4.5% of the full set was active somewhere.

O=C(Cc1ccc(NC2=NC3CS(=O)(=O)CC3S2)cc1)NCCc1ccccc1 (configuration not stated)	none
Cc1ccccc1-n1ncc2c1CC(C)(C)CC2NC(=O)CCN1Cc2ccccc2C1=O (configuration not stated)	none
Cn1c(SC/C=C/c2ccccc2)nnc1-c1cccs1	tim23-1 inh 57 | tim23-1 confirm 45
CC1(C)CC2CC(C)(CN2S(=O)(=O)c2ccc(F)cc2F)C1 (configuration not stated)	tim23-1 inh 52 (no result: SKKanGAS inh, PfHsp90 set2) | tim23-1 confirm 49
O=C(c1ccccc1)N1C(=O)C(c2ccccc2)Oc2ccccc21 (configuration not stated)	tim23-1 inh 79.6 | tim23-1 confirm 56.8
CC1CN(C(=O)c2cc(-c3ccc(Cl)s3)nc3ccccc23)CC(C)O1 (configuration not stated)	none
O=C(COC(=O)c1ccc(O)cc1)c1ccc2c(c1)OCCO2	tim23-1 inh 59.8 (no result: SKKanGAS inh, PfHsp90 set2) | tim23-1 confirm inactive
Nc1nc(-c2ccc(-c3ccccc3)cc2)cs1	tim23-1 inh 54 | tim23-1 confirm 69
Cc1cccc(NC(=O)C2CC(=O)N(Cc3ccccc3)C2)n1 (configuration not stated)	none (no result: PfHsp90 set2)
Cc1cccc(/C=N/NC(=O)c2cc(Br)ccc2OCc2ccccc2)n1	none
CCc1ccc2c(c1)/C(=C/C(=O)c1cccs1)C(=O)N2	tim23-1 inh 54.1, PfHsp90 set2 124.5 | tim23-1 confirm inactive
O=C(CSc1cccs1)Nc1ccc2ccccc2c1	tim23-1 inh 55 | tim23-1 confirm 57
O=Cc1ccccc1-c1cn(CN2C(=O)c3ccccc3C2=O)nn1	none
O=C(N/N=C/c1c[nH]c2ccccc12)c1cc(-c2ccccc2)n[nH]1	none
COc1ccc(N=C2S/C(=C\c3ccc(Cl)c([N+](=O)[O-])c3)C(=O)N2CCN(C)C)cc1	tim23-1 inh 60.4 | tim23-1 confirm inactive
CC12CC3(C)CC(C)(C1)CC(C(=O)NC1=NCCS1)(C2)C3	SKKanGAS inh 84, tim23-1 inh 52 | tim23-1 confirm 40
COc1ccc(NC(=S)NC2CCCC2)c(OC)c1	none
Cc1ccc(S(=O)(=O)NCc2ccccc2)cc1	none
O=[N+]([O-])c1ccc(COc2ncnc3ccccc23)cc1	none
COCC(=O)N1C[C@H]2CON(C)[C@H]2C[C@H]1c1cccc(-c2ccc(C#N)cc2)c1	none (no result: SKKanGAS inh, tim23-1 inh, NLRP3 yeast inh, TIM10 inh, tim10-1 inh)
CSc1ccc(S(=O)(=O)NC2CCCCCC2)cc1	tim23-1 inh 53 | tim23-1 confirm 48
CCN(CC)S(=O)(=O)c1cc(OC)c(C)cc1C	none
CCC(=O)NC(c1ccc(C)cc1)c1ccc2cccnc2c1O (configuration not stated)	SKKanGAS inh 71.3, tim23-1 inh 62.4, PfHsp90 set2 112.4 | tim23-1 confirm 57.5
CC(Oc1ccc(Cl)cc1Cl)C(=O)OCC(=O)c1c(N)n(C)c(=O)n(C)c1=O (configuration not stated)	none (no result: SKKanGAS inh)
Cc1ccc(S(=O)(=O)NCc2ccccc2C)cc1	none
COc1ccc(F)cc1S(=O)(=O)n1nc(C)cc1C	tim23-1 inh 95 | tim23-1 confirm inactive
CC(C)(C)c1csc(N/N=C/c2ccc(O)cc2)n1	tim23-1 inh 57 | tim23-1 confirm inactive
CCC(=O)N1CCN(c2cc(N3CCCC3)c(F)cc2[N+](=O)[O-])CC1	none
COc1cc(OC)cc(C(=O)/C=C2\Sc3ccccc3N2C)c1	none
COc1ccc(-c2c(-c3ccc(OC)c(C)c3O)n[nH]c2C)cc1	none
CCOC(=O)C1=C(C)NC(C)=C(C(=O)OCC)C1C(=O)OCC(=O)N(C)Cc1ccccc1	none (no result: SKKanGAS inh)
COC(=O)c1ccc(N2C(=O)CC(SCC(=O)Nc3ccc(OC)cc3)C2=O)cc1 (configuration not stated)	none
c1csc(CNc2ncnc3ccc(-c4ccc5c(c4)OCCO5)cc23)c1	tim23-1 inh 57 (no result: SKKanGAS inh) | tim23-1 confirm 45
COc1ccc(CN(CC(O)COCc2ccccc2)S(=O)(=O)c2ccccc2Br)cc1OC (configuration not stated)	tim23-1 inh 50.0 (no result: SKKanGAS inh, NLRP3 yeast inh) | tim23-1 confirm 36.0
Cc1ccc(C(=O)C(C)OC(=O)c2cc3cc([N+](=O)[O-])ccc3oc2=O)cc1 (configuration not stated)	tim23-1 inh 72.1 | tim23-1 confirm 55.0
Cc1cccc(-n2c(SCC(N)=O)nc3c(c2=O)C2(CCCC2)Cc2ccccc2-3)c1	tim23-1 inh 54.2 | tim23-1 confirm 46.7
O=C(CSCc1ccc(F)cc1)Nc1nc2c(s1)CCCC2	tim23-1 inh 56.3 | tim23-1 confirm 41.4
O=Cc1ccccc1OCCOc1ccccc1C=O	tim23-1 inh 85 | tim23-1 confirm 78
COc1ccc(-c2cc(C(=O)O)c3ccccc3n2)c(OC)c1	none
CCCC(=O)NC(c1ccc(C(C)C)cc1)c1ccc2cccnc2c1O (configuration not stated)	SKKanGAS inh 84.2, tim23-1 inh 56.8 | tim23-1 confirm 62.8
CC(NC(=S)NCc1ccc(F)cc1)C12CC3CC(CC(C3)C1)C2 (configuration not stated)	SKKanGAS inh inconclusive
Cc1cc(C)n(-c2nc3ccccc3c(=O)n2OCc2ccc(Cl)cc2)n1	tim23-1 inh 52 (no result: PfHsp90 set2) | tim23-1 confirm 51
N#CC1=C(N)c2ccccc2CC12CCCCC2	tim23-1 inh 51.1 | tim23-1 confirm 41.0
O=C(CCC(=O)NNC(=O)Nc1cccc(Cl)c1)NCc1ccccc1	none
COc1cc2cncc(Cc3ccc(Cl)cc3)c2cc1OC	tim23-1 inh 57 (no result: SKKanGAS inh) | tim23-1 confirm 49
COC(=O)c1ccc(-c2ccc(C(c3c(C)[nH][nH]c3=O)c3c(C)[nH][nH]c3=O)o2)cc1	tim23-1 inh 57 | tim23-1 confirm 37
COC(=O)C1=C(C)N(c2cccc(C(C)=O)c2)C(=O)C1	none (no result: PfHsp90 set2)
O=C(NCCCOC(=O)c1ccccc1)c1ccccc1	none (no result: SKKanGAS inh, tim23-1 inh, NLRP3 yeast inh, TIM10 inh, tim10-1 inh)
Cc1ccccc1-c1nn2c(-c3ccccc3)nnc2s1	tim23-1 inh 53 | tim23-1 confirm 51
O=C(NCc1ccc2c(c1)OCO2)c1ccc(-c2ccc(Cl)cc2)o1	tim23-1 inh 55 | tim23-1 confirm 54
Cn1nnnc1SCC(=O)N1CCc2ccccc2C1	none (no result: SKKanGAS inh)
CC(OC(=O)Cn1cnc2c1c(=O)n(C)c(=O)n2C)C(=O)c1ccccc1 (configuration not stated)	none (no result: PfHsp90 set2)
COC(=O)c1cc2ccccc2c(-c2c(O)ccc3ccccc23)c1O	tim23-1 inh 69.5 | tim23-1 confirm inactive
O=C(COC(=O)C1CC2CCCC(C1)C2=O)Nc1cccc(F)c1 (configuration not stated)	none (no result: SKKanGAS inh)
Cn1cc(C(=O)c2ccc(Cl)cc2)cc1-c1nc2ccccc2n1C	tim23-1 inh 64 (no result: PfHsp90 set2) | tim23-1 confirm 48
